# TbPYK inhibitor = blocks Trypanosoma brucei pyruvate kinase; actives 0.12% (n = 410,000); TbPYK enzyme, Kinase-Glo Plus ATP luminescence, 45 min; Q57TT1; Potency, µM (titrated, usually from 76.8 µM), for the others: at the top dose activity, negative = inhibition, usual class: inhibitors; further: potency means the concentration at half of the fitted maximal effect; on the % scale 0 is the no-effect control and ±100 the full control effect; nearly all actives have a fitted effect of over 50% in size
#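 TbPYK + substrate in 50 mM TEA pH 7.2, 100 mM KCl, 10 mM MgCl2, 0.05% BSA, 0.01% Tween-20; cpd pinned; ADP 130 uM final; 45 min RT; Kinase-Glo Plus 10 min; luminescence endpoint.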
# RE007 growth inh = less growth of the S. pombe RE007 Vpr strain; actives 0.21% (n = 360,000); Potency, µM (titrated, usually from 92.2 µM), inactives show at the highest dose activity change, negative = less growth, actives largely listed as inhibitors; S. pombe RE007 Vpr strain, BacTiter-Glo ATP luminescence, 24 h; active means well fitted falling curve with a large enough effect; inconclusive means small, poorly fitted or top-dose-only effect; inactive means no such curve, though single readings can be large or run the other way; further: potency means the concentration at half of the fitted maximal effect; on the % scale 0 is the no-effect control and ±100 the full control effect; nearly all actives have a fitted effect of over 50% in size
#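 Fission yeast RE007 carrying one integrated HIV-1 vpr copy, seeded at OD 0.01 in PMG+AL medium with 23 nL pinned compound. Grown 24 h at 30 degrees; viability read by BacTiter-Glo luminescence after 5 min.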
# FBPA Giardia inh = blocks Giardia fructose-bisphosphate aldolase activity; A8B2U2; purified Giardia FBPA; Potency, µM (top dose mostly 59.6 µM), for inactives: at the highest dose activity, negative = inhibition, most hits filed as inhibitors; actives 0.71% (n = 290,000); AID 2451; further: potency means the concentration at half of the fitted maximal effect; on the % scale 0 is the no-effect control and ±100 the full control effect; nearly all actives have a fitted effect of over 55% in size
#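 40 nM FBPA preincubated 10 min at RT with compound (up to 57.5 uM final), then substrate plus GAPDH/TPI/NAD/arsenate coupling and diaphorase/resazurin added. Fluorescence read after 20 min at RT, 525/598 nm.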
# CHX counter = counter-screen hit for Shiga toxin inhibitors, cycloheximide; actives 12% (n = 300,000); max response, %; cell reporter, cycloheximide protein synthesis inhibition counterscreen; AID 2314; in the data active means max response mostly above about 13%, no sharp cut-off; inactive means mostly below about 14%; further: read at 38.3 µM for the half of the compounds with a filed dose; 0% is about no effect
# Shiga inhibitor = Shiga toxin inhibition. actives 9.2% (n = 290,000). inhibition, % at 38.7 µM. AID 2315. Vero cells, Shiga toxin protein synthesis inhibition reporter; in the data active means inhibition mostly above about 28%, no sharp cut-off; inactive means mostly below about 43%; further: 0% is about no effect
# LmPK inhibitor = LmPK (Leishmania mexicana) enzyme inhibition; purified LmPK, Kinase-Glo ATP luminescence, 1 h; actives 0.37% (n = 290,000); AID 1721; Potency, µM (top dose mostly 57.5 µM), for the others: top-dose activity change, negative = inhibition, usual class: inhibitors; further: potency means the concentration at half of the fitted maximal effect; on the % scale 0 is the no-effect control and ±100 the full control effect
# Target sequence (Q27686 whole entry, looked up): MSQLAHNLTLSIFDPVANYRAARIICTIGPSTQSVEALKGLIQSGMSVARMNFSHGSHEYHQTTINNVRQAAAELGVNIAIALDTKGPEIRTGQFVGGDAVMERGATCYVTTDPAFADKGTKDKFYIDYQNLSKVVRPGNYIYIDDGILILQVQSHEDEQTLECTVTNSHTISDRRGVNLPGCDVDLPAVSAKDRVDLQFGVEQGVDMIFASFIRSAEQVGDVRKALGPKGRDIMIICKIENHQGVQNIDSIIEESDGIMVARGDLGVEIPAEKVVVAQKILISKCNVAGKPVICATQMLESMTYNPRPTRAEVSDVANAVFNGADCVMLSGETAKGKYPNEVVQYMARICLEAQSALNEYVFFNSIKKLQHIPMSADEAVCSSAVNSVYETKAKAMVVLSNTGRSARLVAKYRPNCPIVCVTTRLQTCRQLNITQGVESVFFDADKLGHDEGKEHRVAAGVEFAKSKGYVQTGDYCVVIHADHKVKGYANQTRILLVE
#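 Pyruvate kinase activity monitored as ATP production (luciferase luminescence). Conditions: 0.1 nM enzyme, 0.5 mM PEP, 0.1 mM ADP, 1 h, RT; normalized against uninhibited and no-enzyme wells.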
# Active calls of the source: *; ? = inconclusive; . = not tested or not shown; [ ] = dose if it differs, or a comment. The sample as a whole holds a higher share of hits than the screen did. Unless noted, the call rests on the fitted dose curve; in most records, active means well fitted curve in the direction sought with a large enough effect; inconclusive means small, poorly fitted or top-dose-only effect, or another doubt; inactive means no such curve, though single readings can be large; an effect the other way counts as inactive or inconclusive.
SMILES,TbPYK inhibitor,RE007 growth inh,FBPA Giardia inh,CHX counter,Shiga inhibitor,LmPK inhibitor
Nc1cc(N)cc(-c2nc3ccccc3[nH]2)c1,10%,-9%,-2%,23*,13,-1%
O=C(Oc1ccc(Cl)cc1)N1CCOCC1,-29%,-3%,6%,16*,27*,1%
CCOc1ccccc1Nc1nc(-c2cccc(Cl)c2)c2c(n1)-c1ccccc1OC2,5%,.,.,.,.,.
COc1cccc(/C=N/Nc2nnc(C)n2N)c1OCc1ccccc1Cl,0%,-16%,5%,3,3,4%
O=C1CN=C(c2ccccc2)c2cc(Cl)ccc2N1Cc1ccc(Cl)cc1,4%,.,.,.,.,.
N#Cc1c(NC(=O)C2CCCO2)sc2c1CCCCCC2 (configuration not stated),6%,-1%,1%,39*,84*,0%
NC(N)=NCCC[C@@H](N)C(=O)O,.,.,5%,.,.,.
CC(=O)n1cc(/C=N/NC(=O)c2ccccc2Cl)c2ccccc21,0%,14%,-2%,1,8,0%
Cc1ccc(OCC(=O)Nc2ccon2)c([N+](=O)[O-])c1,1%,-17%,.,42*,84*,-6%
CN(C)CCc1c[nH]c2cccc(OP(=O)(O)O)c12,4%[157 µM],.,.,.,.,.
Cc1ccc(/C=N\NC(=O)COc2ccc(C)cc2[N+](=O)[O-])cc1,0%,-10%,-1%,20,15,-4%
O=C(CSc1nc2ccccc2n1S(=O)(=O)c1cccc([N+](=O)[O-])c1)NCc1cccs1,-17%,18%,8%,27*,18,1%
COc1ccc(C(=O)NCC(c2ccco2)S(=O)(=O)c2cccs2)cc1 (configuration not stated),-1%,.,.,.,.,.
Cc1nn(CCc2n[nH]c(=S)n2-c2ccc(F)cc2)c(C)c1[N+](=O)[O-],10µM*,5%,-9%,-2,-11,?
Cc1ccc(-n2c(COc3cccc(C)c3)n[nH]c2=S)cc1,16µM*,1%,-10%,-2,-6,?
CON(C)C(=O)Nc1ccc(Cl)cc1,-3%,-12%,1%,12*,26,-9%
O=C(N/N=C/c1ccc([N+](=O)[O-])o1)c1cc(-c2ccc(-c3ccccc3)cc2)nc2ccccc12,3%,2%,-5%,32*,101*,2%
COC(=O)c1ccc(-c2ccc(/C=N/NC(=O)CC3(C)OCCCO3)o2)cc1,-9%,2%,-3%,36*,43*,-8%
Clc1ccc2c(N/N=C/c3ccccc3Br)ccnc2c1,0%,-1%,-3%,-3,11,-3%
O=C(c1ccc(O)cc1)c1ccc(Cl)cc1,0%,-29%,0%,21*,36,5%
CCn1nc(C)c(Br)c1-c1nc(-c2ccc(C)cc2)no1,2%,2%,4%,1,7,0%
CN(/N=C/c1cc([N+](=O)[O-])ccc1O)c1ccccc1,5%,-7%,10%,22*,17,0%
CC1CCc2c(sc(NC(=O)COc3ccccc3C(C)(C)C)c2C#N)C1 (configuration not stated),-20%,.,.,.,.,.
CSc1ccccc1OCc1cc(C(=O)N2CCN3CCCC3C2)no1 (configuration not stated),-13%,-17%,-1%,15*,27,-1%
CC(=O)N1N=C2/C(=C/c3ccccc3)CCCC2C1c1ccccc1 (configuration not stated),-14%,22%,-9%,48*,72*,1%
SMILES,TbPYK inhibitor,RE007 growth inh,FBPA Giardia inh,CHX counter,Shiga inhibitor,LmPK inhibitor
CN1CC[C@@]2(C)c3cc(O)ccc3N(C)[C@@H]12,-21%,-8%[18.4 µM],4.5µM*,.,.,.
O=C(O)c1ccc(/C=N/NC(=O)c2ccc(F)cc2)cc1,-2%,-2%,-11%,16,7,1%
S=C1Nc2ccccc2CS1,-9%,-9%,.,.,.,.
CC(C)OC(=O)c1c(N)n(Cc2ccco2)c2nc3ccccc3nc12,-16%,-7%,?,-1,-12,-1%
COc1ccc(N2CCN(CCCNC(=O)c3cnn(-c4ccc(C)cc4)c3-n3cccc3)CC2)cc1,2%,.,.,.,.,.
Cc1nc(-c2ccccc2O)n(S(=O)(=O)N(C)C)n1,3%,-10%,4%,-1,8,3%
CCCCCC(=O)Nc1nnn(CCC)n1,-3%,0%,6%,7,-4,-4%
CC(/C=N\NC(=O)c1cc(C)oc1C)=C\c1ccccc1,0%,-23%,0%,22*,19,-9%
COc1ccc(-n2c(COc3ccccc3)n[nH]c2=S)cc1,11µM*,17%,?,2,.,5%
COCCNC(=O)C1(C)CCCN(Cc2csc3ccccc23)C1 (configuration not stated),2%,-10%[18.4 µM],.,.,.,.
O=C(N/N=C/C(Br)=C/c1ccccc1)c1n[nH]c2c1CCC2,-2%,?,-5%,42*,145*,7%
Nc1ncnc(Nc2cc(Cl)cc(Cl)c2)c1[N+](=O)[O-],-6%,24%,4%,-2,-8,-3%
Cc1nn(-c2ccc(N3CCOCC3)nn2)c(C)c1CCC(=O)NCc1ccccc1,1%,12%,0%,3,14,3%
CS(=O)(=O)N(Cc1ccccc1)c1ccc(C(=O)Nc2ccc(Cl)cc2)cc1,-6%,.,.,.,.,.
CN(CC1COc2ccccc2O1)C(=O)c1cc(COc2c(F)cccc2F)on1 (configuration not stated),-2%,-21%,.,6,13,-2%
CC(C)Cc1cc(C(=O)N2N=C(C(F)F)CC2(O)C(F)F)c2ccccc2n1 (configuration not stated),-2%,5%,0%,-2,-5,3%
CNC(=O)COC(=O)c1ccc(-c2nc3ccccc3s2)s1,-27%,-14%,0%,29*,53*,14µM*
CC1CCC(NC(=O)c2ccc3nc[nH]c3c2)CC1 (configuration not stated),1%,11%,-4%,41*,47*,-2%
COc1ccc(NC(=O)N(C)C[C@H]2Oc3c(NC(=O)c4nc5ccccc5s4)cccc3C(=O)N([C@@H](C)CO)C[C@H]2C)cc1,0%,5%,.,.,.,.
CCCC/C=C/C(NC(=O)c1ccc(C(F)(F)F)cc1)c1ccccc1 (configuration not stated),.,.,-2%,.,.,.
COc1ccc(S(=O)(=O)c2c(SC)nn(Cc3ccccc3C)c2NC(C)=O)cc1,3%,.,.,.,.,.
S=c1[nH]nc(-c2ccccc2Cl)n1Cc1ccccc1,6.3µM*,4%,-2%,-1,15,-5%
COc1ccc(/C=N/Nc2cc(OC)ncn2)cc1,-17%,-5%,0%,25*,97*,?
COc1ccc(-c2cc(-c3n[nH]c(=S)n3-c3ccccc3Cl)[nH]n2)cc1,?,-10%,18%,-2,-6,-5%
Cc1ccc(-n2c(CCc3ccccc3)n[nH]c2=S)cc1C,?,10%,13%,-3,.,14µM*
Cc1cccc(N2C(=O)C=CC2=O)c1,?,8.9µM*,.,.,.,.
C/C(=N\N1CCN(c2ccccc2)CC1)c1ccc(O)cc1,4%,-5%,-1%,24*,45*,8%

# Assay outcomes deposited in PubChem by National Center for Advancing Translational Sciences (NCATS).
